This is a sample that favours compounds with a hit; in the whole collection about 3.8% have one here.
esBAF inh – blocks esBAF chromatin remodeling in mouse ES cells | 350,000 compounds, 2% hits | reporter increase, % at 12.5 µM | Bmi1-luciferase knock-in reporter, 24 h; 100% = twice the neutral-well signal; in the data active = activation above about 40%;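 note: 0% = median of the plate's neutral control wells and 100% = double that signal; a rise in the Bmi1 reporter signal indicates esBAF inhibition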
HSF-1 act – increases HSF-1 driven luciferase reporter signal; NIH3T3-HGL HSF-1 luciferase reporter, MG132, 8 h; 100% = twice DMSO control signal; activation, % at 9 µM; 300,000 compounds, 1.7% hits;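 active = mean replicate activation of at least 50% with a set share of replicates each reaching 50%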;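 note: 0% = median of the neutral control wells and 100% = twice that signal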
MITF TRPM1 HTS – activators of MITF-driven TRPM1 promoter activity in SK-MEL-5 cells; SK-MEL-5 TRPM1-promoter luciferase, 24 h; % of positive control, neutral wells = 0; activation, % at 12.5 µM; 300,000 compounds, 0.75% hits;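 active = mean activation of at least 80% with every replicate also reaching 80%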;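 note: 0% = neutral control wells and 100% = parthenolide positive control wells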
Wnt act – activators of Wnt/beta-catenin signaling; Wnt/beta-catenin reporter cell assay, activator, plate reader; activation, % at 9.35 µM; 300,000 compounds, 1.2% hits; in the data active = activation above about 30%, passing the limit was not always enough;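 note: 0% = neutral control wells and 100% = positive control wells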
HSF1 inh – HSF1 inhibition; NIH3T3-HGL HSE-luciferase, MG132-induced, luminescence 8 h; active compounds read low; activity change, negative = inhibition, % at 7.5 µM (by protocol); 300,000 compounds, 0.77% hits;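 active = more than half of replicate wells show activity change below -50%, luminescence cut by over half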;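 note: luciferase reports HSF-1 transcriptional activity via heat shock element; 0% = median of DMSO wells and -100% = zero luminescence signal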
* marks the source's active call; other numbers are inactive results.

`O=C(COc1ccccc1Br)Nc1ccc2c(c1)OCCCO2` gave esBAF inh 51*, HSF-1 act 57*, MITF TRPM1 HTS 108*, Wnt act 0 and HSF1 inh 26.
`C[C@H]1CN([C@@H](C)CO)C(=O)CCCn2nncc2CO[C@H]1CN(C)C(=O)Nc1ccc(N2CCN(C)CC2)cc1` gave esBAF inh -9.
C[C@H](CO)N1C[C@H](C)[C@@H](CN(C)S(=O)(=O)c2cccs2)Oc2ccc(NC(=O)CCCN(C)C)cc2CC1=O was read as esBAF inh -3.
`COC(=O)C[C@@H]1CC[C@@H]2[C@@H](COc3ccc(NC(=O)C4CC4)cc3C(=O)N2C)O1` gave esBAF inh 4.
For O=C(CSc1nnc(-c2ccc(O)cc2)o1)Nc1ccccc1 the results were esBAF inh 18, HSF-1 act 35, MITF TRPM1 HTS 45, Wnt act 34* and HSF1 inh 23.
Screening CC(=Nc1cccc(C)c1)c1sc2ccccc2c1O returned esBAF inh 52*, HSF-1 act 40, MITF TRPM1 HTS 46 and HSF1 inh 24.
CSc1ncc(C(=O)Nc2ccc(Cl)cc2)c(C)n1 was read as esBAF inh 5, HSF-1 act 0, MITF TRPM1 HTS 8, Wnt act 2 and HSF1 inh 2.
`O=C(CSc1ccc(-c2nc3ccccc3[nH]2)cn1)Nc1ccc2c(c1)OCCO2` gave esBAF inh 46*, HSF-1 act 39, MITF TRPM1 HTS 146* and HSF1 inh 6.
`COc1ccc(S(=O)(=O)N(C)C[C@@H]2Oc3ccc(NS(=O)(=O)c4cccs4)cc3C(=O)N([C@H](C)CO)C[C@@H]2C)cc1` gave esBAF inh 0.
`C[C@H]1CN([C@@H](C)CO)C(=O)c2cccc(NC(=O)Nc3ccc4c(c3)OCO4)c2O[C@H]1CN(C)S(=O)(=O)c1ccc(Cl)cc1` gave esBAF inh 18.
Screening Cc1ccc(S(=O)(=O)Nc2cccc3c2O[C@@H](CN(C)C(=O)NC(C)C)[C@H](C)CN([C@H](C)CO)C3=O)cc1 returned esBAF inh -1.
For CC(C)c1ccc(CNc2ccc([N+](=O)[O-])cn2)cc1 the results were HSF-1 act 71*, MITF TRPM1 HTS 89*, Wnt act 7 and HSF1 inh 58.
For CO[C@H]1CN(C)C(=O)c2cc(NS(=O)(=O)c3c(C)noc3C)ccc2OC[C@H](C)NC[C@@H]1C the results were esBAF inh 4.
`CO[C@H]1CN(C)C(=O)c2cc(NS(C)(=O)=O)ccc2OC[C@H](C)N(Cc2ccccc2)C[C@@H]1C` gave esBAF inh 2.
Screening CSc1nc2ccc(NC(=O)c3cc4ccccc4o3)cc2s1 returned HSF-1 act 38, MITF TRPM1 HTS 54, Wnt act 58* and HSF1 inh 11.
For Cc1cccc(-n2c(-c3csc(C(C)C)c3)n[nH]c2=S)c1 the results were esBAF inh 4, HSF-1 act 19, MITF TRPM1 HTS 7 and HSF1 inh 13.
For COc1ccc(S(=O)(=O)N(C)C[C@H]2Oc3ccc(NS(C)(=O)=O)cc3C(=O)N([C@@H](C)CO)C[C@H]2C)cc1 the results were esBAF inh 2.
`CCCN(C)C[C@H]1Oc2cc(C#CC3CCCCC3)ccc2S(=O)(=O)N([C@@H](C)CO)C[C@H]1C` gave esBAF inh -5.
CCN1CCC2(CC1)Oc1c(OC)cccc1C1CC(c3cccnc3)=NN12 (stereo not given) was read as HSF-1 act 23, Wnt act 36* and HSF1 inh 22.
Screening O=C(Nc1ccc(Br)cc1)c1ccccc1Br returned esBAF inh 78*, HSF-1 act 53*, MITF TRPM1 HTS 101*, Wnt act 8 and HSF1 inh 33.
Cc1cc(C(=O)NCCC2=CCCCC2)no1 was read as esBAF inh 29, HSF-1 act 51*, MITF TRPM1 HTS 39 and HSF1 inh 15.
For Cc1cc(C)cc(-n2c3nc4ccccc4nc3c3c(=O)n(Cc4ccco4)cnc32)c1 the results were esBAF inh 0, HSF-1 act 119*, MITF TRPM1 HTS -16, Wnt act -3 and HSF1 inh 85.
Screening O=C(NCCCCNC(=O)c1cccnc1)c1cccnc1 returned esBAF inh 2, HSF-1 act 6 and HSF1 inh 2.
`O=C(c1ccccc1)N1C[C@@H]2[C@H](c3ccccc31)[C@@H](CO)N2C(=O)CN1CCOCC1` gave esBAF inh -4.
Cc1ccccc1C(=O)O/N=C(\N)c1ccncc1 was read as HSF-1 act 24, MITF TRPM1 HTS 27, Wnt act 40* and HSF1 inh 9.
COc1ccc(/C=C/C(=O)c2ccccc2)cc1Cn1nnc2ccccc21 was read as HSF-1 act 5, MITF TRPM1 HTS -6, Wnt act 43* and HSF1 inh 15.
Clc1ncnc2scc(C3COc4ccccc4O3)c12 (stereo not given) was read as esBAF inh 3, HSF-1 act 58* and HSF1 inh 21.
CC(=O)Nc1c(O)nc(SCC(=O)Nc2cccc(C)c2)[nH]c1=O was read as esBAF inh -1, HSF-1 act -18, MITF TRPM1 HTS 3 and HSF1 inh -4.
Screening c1csc(Cc2nc3ccccc3[nH]2)c1 returned esBAF inh 71*, HSF-1 act 0, MITF TRPM1 HTS 27, Wnt act 18 and HSF1 inh 5.
For Cc1ccc(C2=N/C(=C\N(C)C)C(=O)O2)cc1 the results were esBAF inh 29, HSF-1 act 8, MITF TRPM1 HTS 94* and HSF1 inh -3.
Screening Cc1c(OCc2ccc([N+](=O)[O-])cc2)ccc2c3c(c(=O)oc12)CCC3 returned HSF-1 act 41, MITF TRPM1 HTS 112*, Wnt act -1 and HSF1 inh 23.
Screening C[C@H](CO)N1C[C@H](C)[C@@H](CN(C)S(=O)(=O)c2ccc(Cl)cc2)Oc2ccc(NC(=O)Nc3ccccc3)cc2CC1=O returned esBAF inh 6.
For Cc1cc(C)cc(C(=O)Nc2nc3ccccc3[nH]2)c1 the results were esBAF inh 80*, HSF-1 act 28, MITF TRPM1 HTS 49, Wnt act 14 and HSF1 inh 13.
`Clc1ccc(-c2nnc(-c3ccccc3)o2)c(Cl)c1` gave esBAF inh -37, HSF-1 act 23, Wnt act 39* and HSF1 inh 4.
`COc1ccc(NC(=O)CCCc2ccccc2)cc1OC` gave esBAF inh 65*, HSF-1 act 4, Wnt act 11 and HSF1 inh 17.
`C[C@@H](NC(=O)C[C@@H]1CC[C@@H]2[C@H](COC[C@@H](O)CN2C(=O)Nc2cc(Cl)cc(Cl)c2)O1)c1ccccc1` gave esBAF inh -18.
